Results reported in PubChem BioAssay AID2149 (The Scripps Research Institute Molecular Screening Center, 2009).
In all, about 2,400 compounds went through this assay and about 1,800 (75%) were called active.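 Rule for the calls: active = inhibition above the primary screen limit, the mean inhibition of all tested compounds plus 3 SD (cut at about 25% in these data); inactive = the rest.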 The set was probably picked from earlier hits. The list is a sample of the results.

Tested on: tRNA 2'-phosphotransferase TPT1 [Candida albicans SC5314]
Assay: Candida albicans TPT1 inhibitors, confirmation, biochemical, fluorescence polarization, triplicate (AID 2149)
Details: recombinant caTPT1, fluorescence polarization, RNase T1 coupled; at 5 µM; active compounds read high

inhibition, active:
CCOc1ccc(-n2c(O)c(/C=N/c3ccnn3Cc3ccncc3)c3ccccc3c2=O)cc1 80.4%, Cc1c(-c2ccccc2)cn2c1-c1ccc(C)n1CC2 32.8%, CCOc1nnc(C)c2c(C)n(-c3cccc(Cl)c3)nc12 76.5%, COc1cc(/C=C(\C#N)c2nc3c(s2)CC(C)CC3)ccc1O (stereo not given) 130%, CCOc1ccc(/C=C2\SC(=S)N(NC(=O)c3ccncc3)C2=O)cc1OC 51.7%, CCOC(=O)/C(C#N)=C/c1ccc(N2CCN(Cc3ccccc3)CC2)cc1 81.9%, C=CCC1=C/C(=C\c2c(N)n3nc(CC(=O)N4CCOCC4)sc3nc2=O)C=C(OC)C1=O 104%, Cc1ccc2cc(/C=N/Nc3ccc(C(=O)O)cc3)c(Cl)nc2c1 35.9%, CCCCCCc1cc2cc(-c3nnc(-c4ccccc4)o3)c(=O)oc2cc1O 117%, O=C(Cc1nc2ccccc2[nH]c1=O)c1ccc(Cl)cc1 57.8%, CC(C)(C)c1ccc(/C=C2\Oc3c(ccc(O)c3CN3CCN(CCO)CC3)C2=O)cc1 37.2%, COc1ccc(C2=NN(C(=O)c3ccccc3C(=O)O)C(c3ccccc3O)C2)cc1 (stereo not given) 26.3%, O=S(=O)(O)Oc1c[nH]c2ccccc12 35.9%, CCN1/C(=C/c2ccc3ccc(C)cc3[n+]2CC)Sc2ccccc21 44.2%, Nc1nonc1-n1nnc(C(=O)N/N=C/c2cc(Br)ccc2O)c1CSC1=NCCS1 37.7%, CCOC(=O)c1c(NC(=S)Nc2ccccc2)sc2c1CCN(C)C2 42.8%, CN1/C(=C\C=C2\N=C(c3ccc(F)cc3)OC2=O)C(C)(C)c2ccccc21 151%, O=[N+]([O-])c1ccc(N/N=C/c2ccccc2)cc1 41.6%, O=C(N/N=C/c1sc(N2CCCCC2)nc1-c1cccs1)c1cccnc1 44.1%, Nc1c(C(=O)c2cccs2)sc2nsc(SCCN3CCCCC3)c12 67.7%, O=C1Nc2cc(C(=O)N3CCN(c4ccc(F)cc4)CC3)ccc2NC1CSCc1cccc(F)c1 (stereo not given) 112%, O=C(O)C(c1ccccc1)N1C(=O)/C(=C\c2ccc(-c3cccc(Cl)c3)o2)SC1=S (stereo not given) 151%, CSC1=N/C(=C\C=C\c2cccs2)C(=O)S1 52.8%, Cc1cccc2cc3c(N)c(C(=O)N4CCCc5ccccc54)sc3nc12 51.9%, Cn1ccc(=NC=C(C#N)C#N)c2ccccc21 25.4%, N#C/C(=C/c1ccc(N2CCOCC2)o1)C(=O)N1CCOCC1 184%, Fc1ccc2nc(Nc3nc4c(s3)CCCC4)sc2c1 28.4%, N#C/C(=C(/O)COC(=O)COc1ccc(Cl)cc1)c1nc2ccccc2[nH]1 40.6%, COc1cc2c(cc1O)[C@H](Cc1ccc(Oc3cc(C[C@@H]4NCCc5cc(OC)c(O)cc54)ccc3O)cc1)NCC2 33.8%, Cc1cc(/C=C2/SC(=O)N(CC(=O)N3CCCC3)C2=O)ccc1N1CCOCC1 63.5%, COc1cc(/C=C(\C#N)c2nc3ccccc3[nH]2)ccc1O 112%, N#C/C(=C\c1ccc(N2CCOCC2)o1)C(=O)N1CCOCC1 170%, N#C/C(=C/c1ccc(N2CCCCC2)o1)C(=O)NCCc1c[nH]c2ccccc12 191%, O=C(C[n+]1cc(Br)cc2ccccc21)c1ccc(F)cc1 37.5%, COc1cc(N2CCCC2)c(OC)cc1/C=C(/C#N)c1cccc(Br)c1 68.1%, CCC(=C/c1sc2ccc3ccccc3c2[n+]1C)/C=C1\Sc2ccc3ccccc3c2N1C 84.5%, O=C(/C=C/c1ccc(N2CCOCC2)cc1)c1ccccc1 84.6%, Cc1cccn2c(=O)c(/C=C3\SC(=S)N(CC(C)C)C3=O)c(NCCCOC(C)C)nc12 119%, Cc1nc2ccccc2nc(=O)c1NNc1ccc([N+](=O)[O-])cc1 35.8%, Cc1cc(O)c(C(=O)/C=C/c2c(F)c(F)c(F)c(F)c2F)c(=O)o1 63.4%, CCOc1cc(/C=C(\C#N)c2nc(-c3cccs3)c(NC(C)=O)s2)ccc1O 90.5%, O=C(Nc1ccc(S(=O)(=O)Nc2nccs2)cc1)c1cc(-c2ccncc2)nc2ccccc12 49.1%, Cc1cc(/C=N/Nc2ccc([N+](=O)[O-])cn2)c(C)n1-c1cccc(C(=O)O)c1 54.5%, Cc1ccc(Nc2ccccc2N)cc1 25.8%, Cc1cccc(COc2ccccc2/C=N/Nc2ccc([N+](=O)[O-])cc2)c1 90.6%, CN1C(=O)/C(=C/C=C2\SCCN2C)OC1=S 172%, CS(=O)(=O)c1ccc2c(c1)SC1=NC(=O)/C(=C/c3ccco3)C(=N)N12 44.3%, CCOC(=O)/C(C#N)=C/c1ccc(N2CCCCC2)cc1 126%, CCOc1ccc2nc(/N=C/c3nc(-c4ccccc4)oc3O)sc2c1 58.6%, CCN(CC)c1ccc(/C=N/Nc2nc(C)cc(C)n2)c(O)c1 34%, CN(C)CCCn1c(N)c(C#N)c2nc(C#N)c(C#N)nc21 45.1%, Oc1ccc(/C=N/Nc2nc(-c3ccccc3F)nc3ccccc23)c(O)c1 29.1%, Cn1c2ccccc2c2cc(/C=C(\NC(=O)c3ccccc3)C(=O)NCC(=O)O)ccc21 80.3%, CCN(CC)c1ccc2cc(C(N)=O)/c(=N\NC(=O)c3ccncc3)oc2c1 139%, CN(C)c1ccc(/C=C2\NC(=S)N(Cc3ccccc3)C2=O)cc1 160%, Cc1sc2nc(COC(=O)C(NC(=O)c3ccc(Cl)cc3Cl)C(C)C)[nH]c(=O)c2c1C (stereo not given) 55.1%, Cc1cc(C)c(/C=C2\C(=O)Nc3ccccc32)[nH]1 113%, N#CC1=C(N)Oc2c(sc3ccccc23)C1c1ccco1 (stereo not given) 78.6%, O=C(NNc1c2ccccc2nc2ccccc12)c1cc2ccccc2cc1O 38.5%, CN1/C(=c2/s/c(=C3/C(=O)N(c4ccccc4)NC3=Nc3ccccc3)n(C)c2=O)C(C)(C)c2ccccc21 81%, Cc1c(C(=O)OC(C)C)sc(NC(=O)c2cccnc2)c1C#N 26%, CC(=O)n1c(C=Nc2ccccc2)c(O)c2ccccc21 73.1%, CC(=O)c1cc(NC(=O)c2ccccc2)c(=O)oc1/C=C/N(C)C 118%, CN1C(=O)/C(=C\c2ccc(-c3ccccc3)o2)SC1=S 79.6%, CCN(CC)C(=O)CSC(Nc1cccc(F)c1)=C(C#N)C#N 46.5%, COc1ccc(N=C(C)c2sc3ccccc3c2O)cc1 70.2%, CCOC(=O)C1=C(C)Nc2sc(C(=O)c3ccc(Br)cc3)c(N)c2C1c1ccc(C(=O)OC)cc1 (stereo not given) 29.3%, C[n+]1ccc(/C=C/c2c[nH]c3ccccc23)cc1 56.5%, CN(c1ccccc1)c1ccc(/C=c2\s/c(=C(/C#N)C(=O)C(C)(C)C)n(Cc3ccco3)c2=O)cc1 127%, NNC(=O)c1oc2nc(-c3ccccc3)cc(-c3ccco3)c2c1N 31.5%, CC[n+]1cc(C)ccc1/C=C/c1ccc(N(C)C)cc1 42.1%, Cc1ccc(Nc2nc(Cl)c(C=O)s2)cc1 67.3%, CC1=CC2=NC(=O)/C(=C/c3coc4ccccc4c3=O)C(=N)N2O1 34%, COc1cc(/C=C2/SC(=S)N(Cc3ccccc3)C2=O)cc(OC)c1O 98.5%, NC(=O)c1c(Nc2nc3c(F)cccc3s2)sc2c1CCCC2 92.7%, CCn1c(/C=C/c2ccc([N+](=O)[O-])o2)nc2ccccc2c1=O 36.7%, O=C1NC(=O)C2C1C(c1ccc([N+](=O)[O-])cc1)=NN2Cc1ccccc1 (stereo not given) 33.2%, COc1cc(/C=C2/C(=O)NN(c3cccc(Cl)c3)C2=O)cc(Br)c1O 153%, CC1CCN(C(=O)c2ccc3c(c2)NC(=O)CN3)CC1 39.9%, CCN1/C(=C\c2ccc3ccccc3[n+]2CC)Sc2cc(C)ccc21 78.3%, Cc1ccc(-c2nn(-c3ccccc3)cc2/C=C2\SC(=S)N(CCCCCC(=O)O)C2=O)o1 68.6%, COc1ccccc1/C=N/Nc1nc(C)c(C(C)=O)s1 33.1%, Cc1ccc(-n2c(C)cc(/C=N/Nc3ccc([N+](=O)[O-])cn3)c2C)c(C)c1 60.9%, Cn1cccc1/C=C1\SC(=S)N(NC(=O)c2ccc(Cl)cc2)C1=O 101%

inhibition, inactive:
CC(C)c1ccc(Nc2nnc(SCC(=O)c3nnc(-c4ccccc4)o3)s2)cc1 21.4%, O=C(CN1C(=O)c2ccccc2C1=O)NCc1ccc(C(=O)O)cc1 14.3%, COc1ccc(Cc2nc(-c3ccccn3)no2)cc1OC 8.13%, CCC(c1nnnn1Cc1ccco1)N(Cc1cc2cc(OC)ccc2[nH]c1=O)C1CCCCC1 (stereo not given) 13.7%, CN=c1scc(-c2cc(OC)ccc2OC)n1/N=C/c1c(C)[nH]c2ccccc12 22.2%, CCCOc1ccc(Cn2c(O)cc(=O)[nH]c2=O)cc1 22.1%, Cc1ccc(N=C2NC(=O)/C(=C/C=C/c3ccco3)S2)cc1C 23.8%, Cc1ccc(S(=O)(=O)N(C)c2nc3ccccc3n3c(C(C)C)nnc23)cc1 -0.34%, Cc1ccc2[nH]c(=O)c(CN3CCCCC3)c(-c3ccccc3)c2c1 2.06%, Cc1c(CC(=O)N2CCN(C(=O)C3COc4ccccc4O3)CC2)c(=O)oc2c(O)c(O)ccc12 (stereo not given) 7.54%, Cc1ccc(CSCC2Nc3ccc(C(=O)N4CCN(c5ccc(F)cc5)CC4)cc3NC2=O)cc1 (stereo not given) 16.1%, CCOC(=O)c1c(CC(C)C)csc1/N=C/C1=C(O)CCCC1=O 11.9%, Cc1ccc(CC2S/C(=C(/C#N)C(=O)N3CCOCC3)N(c3ccccc3)C2=O)cc1 (stereo not given) 9.14%, COC(=O)c1[nH]c2cccc(C)c2c1NC(=O)CN1CCCc2ccccc21 19%, Cc1cccc(NC(=O)c2ccc(COc3ccccc3[N+](=O)[O-])o2)n1 7.02%, Cc1ccc(C)c2[nH]c(=O)c(CCNC(=O)CC(C)C)cc12 3.97%
